In PubChem BioAssay (NCATS):
Records with an inconclusive call do not appear. Values without a mark were called inactive. Activity calls are given as the source filed them. The call rests on the fitted dose curve; in most records, active means well fitted inhibition curve with a large enough effect; inconclusive means small, poorly fitted or top-dose-only effect; inactive means flat fitted curve, though single readings scatter.

Each molecule was assayed on Zika virus NS2B-NS3 protease (assay: Primary screen GU AMC qHTS for Zika virus inhibitors (AID 1347154;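 further: 0% = no-inhibitor control and -100% = no-enzyme control; nearly all actives have a fitted effect of over 70% in size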)). Details: Zika NS2B-NS3 unlinked protease, AMC fluorogenic substrate; series mostly up to 54.1 µM; activity change, negative = inhibition: at the top concentration.
How it was run: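 Unlinked Zika NS2B hydrophilic domain–NS3 protease complex at 25 nM in 10 mM Tris-HCl pH 8.0, 0.01% Tween 20, with an AMC peptide substrate. Fluorescence change (340/450 nm) over 15 min at room temperature, normalized to controls, fitted to 4-parameter Hill.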
For `O=C1NC(=O)c2c1c(-c1ccccc1)cc1[nH]c3ccc(O)cc3c21`, the “activity change, negative = inhibition” value was 2.43%.
With `N[C@H](CCCP(=O)(O)O)C(=O)O` the Potency was “inactive”.
For `CCCCCCCCCCCCCCCC(=O)OC(CC(=O)O)C[N+](C)(C)C` (stereo not given), the “activity change, negative = inhibition” value was 9.41%.
In the case of `CCCCCCCC/C=C\CCCCCCCC(=O)NCCO`, the Potency is reported as “inactive”.
In the case of `CC12C(=O)OC(=O)C1(C)C1CCC2O1` (stereo not given), the “activity change, negative = inhibition” value is reported as 38.3% [at 104 µM].
With `COC(=O)c1c(C)[nH]c(C)c1C(=O)c1ccccc1Cc1ccccc1` the Potency was “inactive”.
For `Cn1cc(C2=C(c3ccc(Cl)cc3Cl)C(=O)NC2=O)c2ccccc21`, the “activity change, negative = inhibition” value was 12.9%.
In the case of `COc1cccc(OC)c1OCCNCC1COc2ccccc2O1` (stereo not given), the “activity change, negative = inhibition” value is reported as 4.29%.
In the case of `CCCCCCCCc1ccc(-c2ccc(C(=O)O)cc2)cc1`, the “activity change, negative = inhibition” value is reported as 9.19%.
With `O=c1[nH]c2cc(C(F)(F)F)ccc2n1-c1cc(C(F)(F)F)ccc1O` the “activity change, negative = inhibition” value was -11.3%.
In the case of `COc1ccccc1CNCCCCCCNCCCCCCCCNCCCCCCNCc1ccccc1OC`, the “activity change, negative = inhibition” value is reported as 0.611%.
With `O=[N+]([O-])c1ccc2c(c1)S(=O)(=O)C=C2` the “activity change, negative = inhibition” value was 11.9%.
For `Cc1ccc(S(=O)(=O)/C=C/C#N)cc1`, the “activity change, negative = inhibition” value was 8.59%.
`O=S(=O)(c1cccc2c(I)cccc12)N1CCCNCC1` was tested, and the “activity change, negative = inhibition” value was 14.3%.
`NC[C@@H]1O[C@H](C23CC4CC(CC(C4)C2)C3)Cc2c1ccc(O)c2O` was tested, and the Potency was “inactive”.
`O=C(Nc1ccncc1)c1cc([N+](=O)[O-])ccc1Cl` was tested, and the “activity change, negative = inhibition” value was 14.2%.
For `O=C(Nc1ccccc1)c1cc([N+](=O)[O-])ccc1Cl`, the Potency was “inactive”.
With `CC(C)NCC(O)COc1cccc2ccccc12` (stereo not given) the “activity change, negative = inhibition” value was 15.8%.
For `CNCC[C@H](Oc1ccc(C(F)(F)F)cc1)c1ccccc1`, the “activity change, negative = inhibition” value was -1.11%.
In the case of `C=CCc1cccc(/C=N/NC(=O)CN2CCN(Cc3ccccc3)CC2)c1O`, the “activity change, negative = inhibition” value is reported as 28.5%.
